KCNH2 3.1 block = blocks the human KCNH2 3.1 channel isoform; U2OS KCNH2 3.1, thallium flux FluxOr; stronger effect = lower value; activity change, % (tested at about 1.8 µM); 340,000 tested, 0.95% active; AID 720553;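 active means maximum activity change below -70%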;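 further: thallium influx rate constant from kinetic fluorescence after stimulation buffer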
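FluxOr-based Tl+ influx in U2OS cells transduced with KCNH2 3.1 virus; rate constants normalized to DMSO controls.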
Luc counter = counter-screen: inhibitors of Kinase-Glo firefly luciferase | Potency, µM (titrated, usually from 38.3 µM), without a hit: top-dose activity change, negative = inhibition, usual class: inhibitors | Q27757 | 200,000 tested, 0.28% active | AID 1379 | Kinase-Glo luciferase, ATP luminescence, 8 min; active means well fitted inhibition curve with a large enough effect; further: potency means the concentration at half of the fitted maximal effect; nearly all actives have a fitted effect of over 60% in size
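Light output from Kinase-Glo luciferase with luciferin and 10 uM ATP in 50 mM imidazole pH 7.2, KCl, MgCl2, Tween 20, BSA; compound pin-delivered, 8-min ambient incubation, then luminescence read.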
hERG WT inh = KCNH2 (human, wildtype) channel inhibition; Q12809; U2OS, BacMam KCNH2, thallium flux FluxOr; stronger effect = lower value; activity change, % at 1.84 µM; 340,000 tested, 0.37% active; AID 720551;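 active means maximum activity change below -70%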
Target sequence (Q12809 whole entry, looked up): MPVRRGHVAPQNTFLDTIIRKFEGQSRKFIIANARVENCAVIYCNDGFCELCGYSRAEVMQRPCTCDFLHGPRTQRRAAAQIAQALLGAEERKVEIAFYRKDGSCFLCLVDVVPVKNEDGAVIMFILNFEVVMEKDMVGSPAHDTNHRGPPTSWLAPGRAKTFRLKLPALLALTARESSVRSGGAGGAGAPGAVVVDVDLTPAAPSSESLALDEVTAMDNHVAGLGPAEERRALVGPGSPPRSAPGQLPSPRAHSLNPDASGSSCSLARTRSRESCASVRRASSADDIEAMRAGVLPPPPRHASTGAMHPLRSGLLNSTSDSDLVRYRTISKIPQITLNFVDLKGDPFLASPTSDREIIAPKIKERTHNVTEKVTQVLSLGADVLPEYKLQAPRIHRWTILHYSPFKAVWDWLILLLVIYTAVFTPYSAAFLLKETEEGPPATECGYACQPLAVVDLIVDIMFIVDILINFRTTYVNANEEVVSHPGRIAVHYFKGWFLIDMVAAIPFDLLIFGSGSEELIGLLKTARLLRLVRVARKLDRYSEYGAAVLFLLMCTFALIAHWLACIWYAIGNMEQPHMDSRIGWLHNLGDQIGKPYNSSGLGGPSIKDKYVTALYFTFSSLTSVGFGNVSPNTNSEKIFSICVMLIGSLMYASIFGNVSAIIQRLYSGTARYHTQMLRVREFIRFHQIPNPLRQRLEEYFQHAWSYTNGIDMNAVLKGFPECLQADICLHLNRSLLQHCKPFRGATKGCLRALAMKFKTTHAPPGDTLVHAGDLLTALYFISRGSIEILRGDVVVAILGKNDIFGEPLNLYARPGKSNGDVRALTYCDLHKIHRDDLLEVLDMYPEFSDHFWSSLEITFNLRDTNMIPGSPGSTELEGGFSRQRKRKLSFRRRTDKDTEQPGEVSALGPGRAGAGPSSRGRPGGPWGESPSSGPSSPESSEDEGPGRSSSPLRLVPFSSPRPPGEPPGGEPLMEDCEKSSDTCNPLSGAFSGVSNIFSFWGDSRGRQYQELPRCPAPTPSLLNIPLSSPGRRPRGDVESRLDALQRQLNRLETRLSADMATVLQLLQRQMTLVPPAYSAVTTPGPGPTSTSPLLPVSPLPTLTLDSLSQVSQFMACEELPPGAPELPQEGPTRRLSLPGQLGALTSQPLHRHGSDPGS
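U2OS cells transduced with wild-type KCNH2 virus are loaded with FluxOr dye for 45 min, and thallium flux is measured in kinetic reads before and after stimulation buffer. Rate constants are normalized to DMSO controls.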
Starred values were filed as active, the others as inactive; [ ] = another dose, or the depositor's remark. Rows were chosen to be rich in hits. Some 1.2% of all compounds tested hit in one or more screens of this group. On the % scale 0 is the no-effect control and ±100 the full control effect.

`S=C(NCCCN1CCOCC1)N1CCN(c2nc(-c3ccc(Cl)cc3)cs2)CC1` gave KCNH2 3.1 block -71*, Luc counter -4% and hERG WT inh -13.
Cn1cccc1/C=C1\Cc2ccccc2C1=O was read as KCNH2 3.1 block -5, Luc counter 11µM* and hERG WT inh -15.
CN(C)c1ccc(N/C=C/C(=O)c2ccco2)cc1 was read as KCNH2 3.1 block 1, Luc counter 3.5µM* and hERG WT inh -2.
CCCCCCCN1CCC(=O)N([C@H](CO)c2ccccc2)CC1 was read as KCNH2 3.1 block -50 and hERG WT inh 25.
For CC1CN(C(=O)COC(=O)c2cc(=O)c3ccccc3o2)CC(C)O1 (configuration not stated) the results were KCNH2 3.1 block 5 and hERG WT inh 20.
Screening O=C(Nc1cccc(-c2csc(Nc3ccc(Cl)cc3)n2)c1)c1ccccc1 returned KCNH2 3.1 block -14 and hERG WT inh 19.
For O=C(CN1CCN(S(=O)(=O)c2ccccc2)CC1)Nc1ccccc1C(=O)NC1CC1 the results were KCNH2 3.1 block inconclusive and hERG WT inh 2.
Screening O=C(NCCc1ccccc1C(F)(F)F)c1cc(COc2ccccc2)on1 returned KCNH2 3.1 block -111* and hERG WT inh -18.
O=C(/C=C/c1ccc2c(c1)OCO2)c1ccccc1 was read as Luc counter -9%.
`COc1ccc(CC2(CO)CCN(Cc3nc(C(C)C)cs3)CC2)cc1` gave KCNH2 3.1 block 2, Luc counter -2% and hERG WT inh 3.
`Cc1ccc(CNC(=O)C2CC3Cn4c(nc5cc(Cl)c(Cl)cc54)C3N2C)o1` (configuration not stated) gave KCNH2 3.1 block -10 and hERG WT inh -3.
N#Cc1c(N2CCN(c3ccc([N+](=O)[O-])cc3)CC2)[n+](=O)c2ccc(Cl)cc2n1[O-] was read as KCNH2 3.1 block -97* and hERG WT inh inconclusive.
For CN(/N=C/c1cc(Br)cc(Br)c1O)c1cccc(C(F)(F)F)n1 the results were KCNH2 3.1 block 7 and hERG WT inh 8.
`CCCC(=O)NC(c1ccccc1Cl)c1ccc2cccnc2c1O` (configuration not stated) gave KCNH2 3.1 block -97* and hERG WT inh -17.
Screening Nc1nc(CN2CCCCCC2)nc(Nc2ccccc2)n1 returned KCNH2 3.1 block -32, Luc counter -1% and hERG WT inh 3.
`CSCC[C@H](NC(=O)Cc1c(C)c2cc3c4c(oc3cc2oc1=O)CCCC4)C(=O)O` gave KCNH2 3.1 block 10 and hERG WT inh -4.
Screening O=Nc1ccc(NOC(=O)c2ccc(Br)cc2)cc1 returned Luc counter -1%.
For NS(=O)(=O)c1ccc(Sc2ccc3c(c2)CCC3)nc1 the results were KCNH2 3.1 block -15 and hERG WT inh -3.
`COc1cc2ccc([C@H](C)NCC#N)cc2cc1OC` gave Luc counter -2%[7.66 µM].
Screening O=C(NCc1ccccn1)C(=O)N/N=C/c1ccc2c(c1)OCO2 returned KCNH2 3.1 block -106*, Luc counter -3% and hERG WT inh -7.
`COc1ccc(C=CC(O)CCN2CCC3CCC(C3)C2)cc1` (configuration not stated) gave KCNH2 3.1 block -34 and hERG WT inh 8.
Screening NNC(=O)c1[nH]c2ccc([N+](=O)[O-])cc2c1-c1ccccc1 returned KCNH2 3.1 block -4 and hERG WT inh -4.
Cc1ccc(S(=O)(=O)Nc2cc(C(F)(F)F)ccc2N2CCOCC2)cc1C was read as KCNH2 3.1 block -92*, Luc counter -2% and hERG WT inh -5.
`Cc1cc(C)nc(N2CCC(C(=O)NC3CCCc4ccccc43)CC2)n1` (configuration not stated) gave KCNH2 3.1 block 14, Luc counter -1% and hERG WT inh 6.
Screening Cc1cccc(-c2ccc(NC(=O)C3CCN(CC4CC4)CC3)cc2)c1 returned KCNH2 3.1 block -39 and hERG WT inh -7.
Cc1nc(C)c(-c2ccc(SCc3cccc(F)c3)nn2)s1 was read as KCNH2 3.1 block -94* and hERG WT inh 0.
`COc1ccc2c(c1)CCC1(C)CC(=O)C(Br)=C21` (configuration not stated) gave KCNH2 3.1 block -8 and hERG WT inh 2.
`O=C(CC12CC3CC(CC(C3)C1)C2)NC(=S)NCc1ccco1` gave KCNH2 3.1 block -15, Luc counter 2% and hERG WT inh -16.
CCn1ncc(/C=C/C(=O)c2ccccc2)c1C was read as KCNH2 3.1 block -19, Luc counter 10µM* and hERG WT inh 1.
`Cc1ccc(-c2nc3n(n2)Cc2ccccc2-3)cc1` gave KCNH2 3.1 block -13, Luc counter inconclusive and hERG WT inh 13.
For COc1ccc(C(=O)NC2CC2)cc1OC1CCN(Cc2cc(C)cc(C)c2)CC1 the results were hERG WT inh -9.
For O=C(Nc1cccc(-c2cccc(Cl)c2)c1)C1CCN(Cc2ccccn2)CC1 the results were KCNH2 3.1 block -72* and hERG WT inh inconclusive.
`CC(NC(=O)COC(=O)CCC(=O)c1ccc(F)cc1)c1ccccc1` (configuration not stated) gave KCNH2 3.1 block -12 and hERG WT inh 5.
`CCOc1ccc(/C=N/NC(=O)C(O)c2ccccc2)c(O)c1` (configuration not stated) gave KCNH2 3.1 block -7 and hERG WT inh 6.
Screening Cc1ccc2c(c1)N(C(=O)CCC(=O)NCCN1CCOCC1)CCO2 returned KCNH2 3.1 block 23 and hERG WT inh -3.
COc1ccc(-c2nc(CNS(=O)(=O)c3ccc(OC)c(OC)c3)cs2)cc1 was read as KCNH2 3.1 block -114*, Luc counter -1% and hERG WT inh 4.
Screening O=C(Nc1ccccc1Oc1cccnc1)C1CCCN(C/C=C/c2ccccc2)C1 (configuration not stated) returned KCNH2 3.1 block -85* and hERG WT inh -19.
Screening COc1ccc(CN2C3CCC2CC(NC(=O)c2cccc(F)c2)C3)cc1 (configuration not stated) returned KCNH2 3.1 block -84* and hERG WT inh -26.
CCNC(=O)C(=O)Nc1ccc([N+](=O)[O-])cc1 was read as KCNH2 3.1 block 3, Luc counter -1% and hERG WT inh 2.
For O=C(c1ccco1)N1CCC(c2nc3ccccc3[nH]2)CC1 the results were KCNH2 3.1 block 3 and hERG WT inh 29.
O=C(NCCCCc1ccccc1)C1CCCC1 was read as KCNH2 3.1 block -2 and hERG WT inh -5.
For c1ccc(CCc2cccnc2)nc1 the results were Luc counter -9%[7.66 µM].
Cc1cc(Br)ccc1OCCCCN1CCCCC1 was read as KCNH2 3.1 block -89*, Luc counter -8% and hERG WT inh -30.
`Cc1nn(-c2ccccc2)c(C)c1C(=O)OC(C)C(=O)Nc1ccc(C(N)=O)cc1` (configuration not stated) gave KCNH2 3.1 block 4 and hERG WT inh -2.
Screening COc1ccc(/C=N/NC(=O)c2ccn[nH]2)cc1CN1CCOCC1 returned KCNH2 3.1 block -2 and hERG WT inh 0.

Bioassay records as filed in PubChem BioAssay.
